Results from PubChem BioAssay AID1053125 (Broad Institute, 2014).
Entries with a potency or affinity are not part of this list. Activity calls are given as the source filed them.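 Rule for the calls: active = viability loss whose fitted half-maximal concentration is at most twice the top valid tested dose; inconclusive = flat curve with 30 to 70% loss, or poor fit; inactive = the rest.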

Assay: HepG2 cell cytotoxicity, dose response, cytotoxicity control, ATP luminescence, cherry-pick, set 6 (AID 1053125);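 note: negative values mean loss of viability signal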
Conditions: HepG2 viability, ATP luminescence (CellTiter-Glo), 72 h; series mostly up to 26 µM

Structure (SMILES) | outcome
CN1c2ccc(Cl)cc2C(=O)NC1C1CC=CCC1 (stereo not given) | inactive
Nc1ccc2nc(-c3ccccc3)cnc2c1 | inactive
O=C(/C=C/c1ccccc1)C1=C(O)C(=O)N(CCO)C1c1ccc2c(c1)OCO2 (stereo not given) | inactive
CCN(CC)Cc1c(O)c(Cl)cc2c(C)cc(=O)oc12 | inactive
CCOC1=NN(c2ncc(C(F)(F)F)cc2Cl)C(=O)C1 | inactive
C=CCn1c(=N)c(C#N)cc2c(=O)n3ccccc3nc21 | inactive
O=C(c1cccc(Cl)c1)N1CCC(=O)N(C(COCc2ccccc2)Cc2ccccc2)CC1 (stereo not given) | inactive
CC(C)CCN(CCC(C)C)CC(O)Cn1c2ccccc2c(=O)c2ccccc21 (stereo not given) | inactive
CC1(C)CC(=O)C2=C(C1)OC(N)=C(C#N)[C@@H]2c1ccccc1[N+](=O)[O-] | inactive
CCOC(=O)c1oc2c(CN3CCN(CCO)CC3)c(O)c(CC)cc2c(=O)c1-c1nc2ccccc2s1 | inactive
CCN(CC)c1ccc2cc(S(=O)(=O)c3ccc(Cl)cc3)c(=O)oc2c1 | inactive
N=c1oc2cc(O)ccc2cc1C(=O)Nc1nc2ccccc2s1 | inactive
CCOC(=O)c1cc2c(=O)n3ccccc3nc2n(Cc2ccc(Cl)cc2)c1=N | inactive
O=c1oc2cc(O)ccc2cc1S(=O)(=O)c1ccccc1 | inactive
Cn1c2ccccc2c(=O)c2ccc(F)cc21 | inactive
CC(=O)c1cc2c(ccc3ccccc32)oc1=O | inactive
CCOC(=O)C1=CN(CC2CCCO2)C=C(C(=O)OCC)C1c1ccccc1C(F)(F)F (stereo not given) | inactive
COCc1cc(C)nc(SCC(=O)Oc2ccc(Cl)cc2)c1C#N | inactive

Structure (SMILES) | outcome
COc1ccc(CCNC(=O)c2cc(S(=O)(=O)N3CCCCC3)c[nH]2)cc1OC | inactive
CC(=O)c1cccc(-c2ccnc3c2CC(C(=O)NCc2ccc(F)c(F)c2)O3)c1 (stereo not given) | inactive
COc1ccc(C2C3=C(CCCC3=O)N(CC(=O)O)C3=C2C(=O)CCC3)cc1 | inactive
Cc1cccn2c(=O)c(/C=C(\C#N)C(=O)NC3CCS(=O)(=O)C3)c(N3CCC(C(N)=O)CC3)nc12 (stereo not given) | inactive
CCNc1nc2nc3ccc(C)cn3c(=O)c2cc1C(=O)NCC1CCCO1 (stereo not given) | inactive
CCOCCCNC(=S)N1CCCN(c2nc3cc(C)c(C)cc3cc2C#N)CC1 | inactive
CC(C)C(=O)Nc1sc2c(c1C(N)=O)CCN(Cc1ccccc1)C2 | inactive
CNC(=O)c1ccc(NC(=O)c2cccc(C(F)(F)F)c2)cc1 | inactive
COC(=O)c1cc(=O)n(Cc2ccc3c(c2)OCO3)c(=Nc2ccc(F)c(Cl)c2)s1 | inactive
Clc1ccccc1C1=CC(c2ccco2)n2ncnc2N1 (stereo not given) | inactive
COc1ccccc1N1CCN(C2CCC(C)CC2)CC1 (stereo not given) | inactive
Cc1cccn2c(=O)c3cc(C(N)=S)c(=N)n(CCCOC(C)C)c3nc12 | inactive
CCC(=O)NCCCNc1nc2c(C)cccc2cc1C#N | inactive
Cc1cccn2c(=O)c3cc(C(=O)NCCN4CCOCC4)c(=N)n(Cc4ccc(F)cc4)c3nc12 | inactive
O=C(NS(=O)(=O)c1ccc(Cl)s1)c1ccccc1 | inactive
CCN(CC)CCNC(=O)c1sc2nc(-c3ccccc3)cn2c1C | inactive
N#C/C(=C\c1ccc(N2CCOCC2)o1)C(=O)NCCc1ccccc1 | inactive
